PubChem BioAssay (EPA / NIEHS)
Records with an inconclusive call do not appear. Activity calls are given as the source filed them. Rule for the calls: active = hit-call score of the fitted dose curve at least 0.9, where 1 is the maximum; inconclusive = response in the unintended direction; inactive = score below 0.9.

Biological target: Retinoic acid receptor RXR-alpha (Homo sapiens) (UniProt P19793)
Assay: ATG_RXRa_TRANS: Attagene TRANS-FACTORIAL HepG2 Assay for human Retinoid X Receptor alpha (RXRa) (AID 2283012)
Protocol: ATG_TRANS is a cell-based, multiplexed-readout assay that uses HepG2, a human liver cell line, with measurements taken at 24 hours after chemical dosing in a 24-well plate.ATG_RXRa_TRANS is one of 30 assay component(s) measured or calculated from the ATG_TRANS assay. It is designed to make measurements of mRNA induction, a form of inducible reporter, as detected with fluorescence intensity signals by Reverse transcription polymerase chain reaction (RT-PCR) and Capillary electrophoresis technology.Data from the assay component ATG_RXRa_TRANS was analyzed into 1 assay endpoint. This assay endpoint, ATG_RXRa_TRANS, was analyzed in the positive analysis fitting direction relative to DMSO as the negative control and baseline of activity. Using a type of inducible reporter, measures of mRNA for gain-of-signal activity can be used to understand the reporter gene at the transcription factor-level as they relate to the gene RXRA. Furthermore, this assay endpoint can be referred to as a primary readout, because this assay has produced multiple assay endpoints where this one serves a reporter gene function. To generalize the intended target to other relatable targets, this assay endpoint is annotated to the nuclear receptor intended target family, where the subfamily is non-steroidal.
Human liver HepG2 cells are transiently transfected with multiple reporter transcription units (MRTUs) in 6-well plates using FuGene 6 reagent (Roche; 3 ml FuGene/1 mg DNA). The MRTU constructs are regulated by a cis-regulating element (promoter). […] A major difference between the CIS and TRANS system is that in CIS activities of endogenous TFs are measured, whereas the TRANS assay evaluates changes in activities of exogenous, chimeric NR-Gal4 proteins. […] At the end of 24 hour incubation, total RNA was isolated using TriZol reagent (Invitrogen). The isolated RNA is then reverse-transcribed using oligo(dT) primer and Mo-MLV reverse transcriptase (Invitrogen) with DNAse I (Ambion) treatment for 30 min. The one-tenth of the produced cDNA was amplified by PCR using Taq DNA polymerase (Invitrogen) and two reporter sequence-specific primers. The PCR products were fluorescently labeled by primer extension with 6-arboxyfluorescein (6-FAM) 5'-labeled reporter sequence-specific primer (2 min at 95 C, 20 s at 68 C and 10 min at 72 C) and these products were digested with 5U of HpaI (New England Biolabs) for 2h at 37 C. The fragments were purified using Qiaquick PCR columns (Qiagen), analyzed on an ABI 3130xL genetic analyzer (Applied Biosystems) with peak positions identified by using a set of X-rhodamine (ROX)-labeled MapMarker1000 molecular weight standards (BioVentures). The raw capillary electrophoresis data was processed using Attagraph software (Attagene).

Retinoic acid receptor RXR-alpha (Homo sapiens), sequence (P19793 whole entry, looked up): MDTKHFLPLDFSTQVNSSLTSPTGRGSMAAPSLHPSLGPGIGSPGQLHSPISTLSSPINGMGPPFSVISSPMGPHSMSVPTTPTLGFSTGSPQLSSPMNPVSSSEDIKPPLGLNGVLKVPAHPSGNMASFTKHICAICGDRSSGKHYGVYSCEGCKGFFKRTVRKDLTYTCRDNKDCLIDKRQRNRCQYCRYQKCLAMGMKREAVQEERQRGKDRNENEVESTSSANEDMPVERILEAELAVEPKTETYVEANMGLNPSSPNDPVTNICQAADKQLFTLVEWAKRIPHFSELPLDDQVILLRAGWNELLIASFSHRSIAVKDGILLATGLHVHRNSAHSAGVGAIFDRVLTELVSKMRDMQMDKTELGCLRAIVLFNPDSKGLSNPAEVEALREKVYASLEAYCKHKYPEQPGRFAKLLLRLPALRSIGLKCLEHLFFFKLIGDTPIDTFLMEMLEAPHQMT

outcome, inactive:
CN(C)c1ccc(C(c2ccccc2)c2ccc(N(C)C)cc2)cc1, Cc1ccccc1S(=O)(=O)O, O=C(O)/C=C\C(=O)O, Oc1ccc(Oc2ccccc2)cc1, O=S(=O)(O)c1cccc2ccccc12, C1=CCC=C1, CCC(C)NC(N)=O (stereo not given), CCCCCCCC#N, CCC(=O)OCc1ccc(OC)cc1, O=C(O)Cc1c[nH]c2ccccc12, O=C(C1CCCCC1)N1CC(=O)N2CCc3ccccc3C2C1 (stereo not given), c1ccc2c(c1)Oc1ccccc1S2, CCO[Si](OCC)(OCC)c1ccccc1, CCCCCCC1CCC(=O)O1 (stereo not given), F[B-](F)(F)F, COC(=O)[C@]1(C)CCC[C@@]2(C)[C@H]1CC=C1C=C(C(C)C)CC[C@@H]12, c1cc(N(CC2CO2)CC2CO2)ccc1Cc1ccc(N(CC2CO2)CC2CO2)cc1 (stereo not given), O=C(O)c1ccccc1C(=O)O, CCO[Si](CCCN)(OCC)OCC, CC[N+](CC)(CC(=O)Nc1c(C)cccc1C)Cc1ccccc1, Cc1cc2nc3c(=O)[nH]c(=O)nc-3n(C[C@H](O)[C@H](O)[C@H](O)CO)c2cc1C, CCCC[N+]1(C)CCCC1, CCCCCCC(O)CCCCCCCCCCC(=O)OC (stereo not given), Oc1cccc2ccccc12, CC(C)n1c(/C=C/[C@@H](O)C[C@@H](O)CC(=O)O)c(-c2ccc(F)cc2)c2ccccc21, N#CCN(CC#N)CCN(CC#N)CC#N, Sc1nc2ccccc2s1, CCOC(=O)CC(=O)OCC, O=C(O)c1cc(Cl)cc(Cl)c1O, Cc1ccnc(N)c1, C=C(C)C(=O)OCCCCCC, CC(=O)OC(C)(C)Cc1ccccc1, CCCCC(CC)COC(=O)CS (stereo not given), O=C(OCc1ccccc1)c1ccccc1, CN(C)CCCN1c2ccccc2CCc2ccc(Cl)cc21, c1cc[c]([Bi]([c]2ccccc2)[c]2ccccc2)cc1, C=CN1CCCCCC1=O, COCCCN, CC(C)CC(=O)CC(C)C, CC(C)CC(=O)CC(C)CC(C)C (stereo not given)
